Laboratory results published in PubChem BioAssay (Tox21).
Results filed as inconclusive are left out. Where a call stands in place of a potency, no number is given. Values without a mark were called inactive. Active and inactive are the calls of the source. Unless noted, the call rests on the fitted dose curve; in most records, active means well fitted curve in the direction sought with a large enough effect in the repeat runs; inconclusive means weak or mixed curves; inactive means no such curve, though single readings can be large; an effect the other way counts as inactive or inconclusive.

Assays:
[1] = qHTS assay to identify aromatase inhibitors - cell viability counter screen (AID 743084);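 further: cells stimulated with testosterone during compound exposure; nearly all actives have a fitted effect of over 55% in size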; further: potency means the concentration at half of the fitted maximal effect
[2] = biological target: Aryl hydrocarbon receptor (Homo sapiens) (UniProt P35869); assay: qHTS assay to identify small molecule that activate the aryl hydrocarbon receptor (AhR) signaling pathway (AID 743085); further: nearly all actives have a fitted effect of over 15% in size; further: potency means the concentration at half of the fitted maximal effect;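 on activation: HG2L7.5c1 human HepG2 liver cells with stably integrated DRE-driven firefly reporter; series mostly up to about 70 µM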
Summary of the method: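 Compounds were tested in HepG2 hepatocellular carcinoma cells harbouring a stably integrated luciferase gene under control of 20 DREs. Increased reporter signal after 24 h treatment at 37C was taken as AhR activation.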

[3] = qHTS assay to identify small molecule that activate the aryl hydrocarbon receptor (AhR) signaling pathway - cell viability counter screen (AID 743086); further: nearly all actives have a fitted effect of over 45% in size; further: potency means the concentration at half of the fitted maximal effect
Summary of the method: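 HepG2-AhR-luc (HG2L7.5c1) cells, 4000/well, were preincubated 5 h at 37C, exposed to compound in qHTS format for 24 hr at 37C, then given CellTiter-Fluor for 30 min; viability was read as fluorescence in the reporter wells.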

[4] = biological target: Peroxisome proliferator-activated receptor gamma (Homo sapiens) (UniProt P37231); assay: qHTS assay to identify small molecule agonists of the peroxisome proliferator-activated receptor gamma (PPARg) signaling pathway (AID 743094; active means well fitted activation curve with a large enough effect in the signal ratio in the repeat runs, not every such curve was filed as active; the % refers to the signal ratio)
Summary of the method: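 Stably transfected HEK293H cells (GeneBLAzer PPARg UAS-bla) were incubated with test substances for 17 h at 37C after a 5 h pre-incubation; beta-lactamase activity was then detected by FRET substrate fluorescence.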

[5] = qHTS assay to identify small molecule antagonists of the peroxisome proliferator-activated receptor gamma (PPARg) signaling pathway - cell viability counter screen (AID 743194); further: nearly all actives have a fitted effect of over 55% in size
Summary of the method: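 PPARg-UAS-bla HEK293H cells were plated, rested 5 h at 37 C, then treated with compounds plus rosiglitazone (50 nM final) for 17 h at 37 C; viability was then read by CellTiter-Glo luminescence after 30 min at room temperature.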

[6] = qHTS assay for small molecule agonists of the antioxidant response element (ARE) signaling pathway - cell viability counter screen (AID 743203; calls by dose curve; further: nearly all actives have a fitted effect of over 55% in size)
Summary of the method: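 Cells (ARE-bla HepG2, 2,000/well) receive DMSO-dissolved compounds after a 5 hrs rest. Plates incubate 16 hrs at 37C/5% CO2. CellTiter-Glo luminescence is then recorded after 30 min at room temperature.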

[7] = qHTS assay for small molecule activators of the heat shock response signaling pathway - cell viability counter screen (AID 743209); further: nearly all actives have a fitted effect of over 50% in size
Summary of the method: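 Quantitative HTS format, Tox21 10K library. HeLa cells carrying an HSE-driven beta-lactamase reporter were treated 5 h at 37 C, then assessed for viability by CellTiter-Glo luminescence.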

[8] = qHTS assay for small molecule activators of the heat shock response signaling pathway (AID 743210; active means well fitted activation curve with a large enough effect in the signal ratio in the repeat runs, with a control signal flat, not every such curve was filed as active; the % refers to the signal ratio;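 further: HeLa cells with beta-lactamase reporter driven by heat shock elements; series mostly up to about 63 µM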)
Summary of the method: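 Reporter gene assay: HeLa cells stably bearing an HSE-bla construct, compound treatment 5 h at 37 C, LiveBLAzer substrate 2.5 h at RT, fluorescence intensity.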

[9] = qHTS assay to identify small molecule agonists of the peroxisome proliferator-activated receptor delta (PPARd) signaling pathway - cell viability counter screen (AID 743211); further: nearly all actives have a fitted effect of over 55% in size
Summary of the method: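 Counter screen for cytotoxicity run in parallel with the PPARd reporter screen. Beta-lactamase reporter HEK293H cells exposed to compounds 17 h; ATP-based CellTiter-Glo luminescence quantified viability.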

[10] = qHTS assay to identify small molecule antagonists of the peroxisome proliferator-activated receptor delta (PPARd) signaling pathway - cell viability counter screen (AID 743213); further: nearly all actives have a fitted effect of over 50% in size
Summary of the method: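 Luminescence from CellTiter-Glo, added after the bla read and incubated 30 min at room temperature, gives viability of HEK293H PPARd-bla cells exposed to compounds for 17 h at 37 C with 300 nM L165041.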

[11] = biological target: Bile acid receptor (Homo sapiens) (UniProt Q96RI1); assay: qHTS assay to identify small molecule antagonists of the farnesoid-X-receptor (FXR) signaling pathway (AID 743217; active means well fitted inhibition curve with a large enough effect in the signal ratio in the repeat runs, not every such curve was filed as active; the % refers to the signal ratio)
Summary of the method: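 Beta-lactamase reporter under UAS control in HEK 293T cells; compound exposure 16 h at 37 °C in the presence of chenodeoxycholic acid (50 uM final); signal from B/G FRET substrate after 2 h at room temperature.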

[12] = qHTS assay to identify small molecule agonists of the farnesoid-X-receptor (FXR) signaling pathway - cell viability counter screen (AID 743218); further: nearly all actives have a fitted effect of over 45% in size
Summary of the method: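 In GeneBLAzer FXR-UAS-bla HEK 293T cells, compounds act for 16 h at 37 C. Cell viability is then scored in the reporter wells by CellTiter-Glo, 30 min at RT, luminescence.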

[13] = biological target: Bile acid receptor (Homo sapiens) (UniProt Q96RI1); assay: qHTS assay to identify small molecule agonists of the farnesoid-X-receptor (FXR) signaling pathway (AID 743220; active means well fitted activation curve with a large enough effect in the signal ratio in the repeat runs, not every such curve was filed as active; the % refers to the signal ratio)
Summary of the method: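 Beta-lactamase reporter under UAS control in GeneBLAzer FXR HEK 293T cells (5000/well) measured with LiveBLAzer FRET substrate after 2 h at room temperature. Compound exposure lasted 16 h at 37C.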

[14] = qHTS assay to identify small molecule antagonists of the farnesoid-X-receptor (FXR) signaling pathway - cell viability counter screen (AID 743221; active means well fitted cell-killing curve with a large enough effect in the repeat runs, not every such curve was filed as active; further: nearly all actives have a fitted effect of over 50% in size)
Summary of the method: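 Multiplexed counter screen: viability of FXR-bla HEK 293T cells under agonist stimulation by chenodeoxycholic acid (50 uM, final) and test compound for 16 h at 37 C, measured by CellTiter-Glo luminescence in the reporter wells.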

[15] = biological target: Vitamin D3 receptor (Homo sapiens) (UniProt P11473); assay: qHTS assay to identify small molecule agonists of the vitamin D receptor (VDR) signaling pathway (AID 743222; calls by dose curve)
Summary of the method: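 Agonist activity measured in VDR-bla reporter cells. Exposure 16 h, 37C, 5% CO2; detection by B/G FRET substrate, 2 h RT.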

[16] = biological target: Peroxisome proliferator-activated receptor delta (Homo sapiens) (UniProt Q03181); assay: qHTS assay to identify small molecule agonists of the peroxisome proliferator-activated receptor delta (PPARd) signaling pathway (AID 743212; calls by dose curve)
Summary of the method: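 A PPARd-bla HEK293H line with beta-lactamase under an Upstream Activator Sequence is treated with compounds at 37 C. Substrate loading for 2 h at room temperature precedes the fluorescence measurement.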

[17] = biological target: Peroxisome proliferator-activated receptor delta (Homo sapiens) (UniProt Q03181); assay: qHTS assay to identify small molecule antagonists of the peroxisome proliferator-activated receptor delta (PPARd) signaling pathway (AID 743215; active means well fitted inhibition curve with a large enough effect in the signal ratio in the repeat runs, not every such curve was filed as active; the % refers to the signal ratio;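 further: cells stimulated with agonist L165041 at 300 nM final during compound exposure; series mostly up to about 62 µM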)
Summary of the method: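 Antagonist-mode beta-lactamase reporter screen: HEK293H cells with UAS-bla under PPARd control, stimulated by 300 nM L165041 (final) alongside test compound for 17 h at 37 C, then FRET fluorescence after 2 h substrate incubation.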

[18] = qHTS assay for small molecule agonists of the antioxidant response element (ARE) signaling pathway (AID 743202; active means well fitted activation curve with a large enough effect in the signal ratio in the repeat runs, not every such curve was filed as active; the % refers to the signal ratio; further: potency means the concentration at half of the fitted maximal effect)
Summary of the method: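 Compounds delivered in DMSO to ARE-bla HepG2 cells (2,000 cells/well, pre-incubated 5 h) and left 16 h at 37 C. LiveBLAzer B/G FRET substrate then added for 2 h at RT before fluorescence reading.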

[19] = biological target: Vitamin D3 receptor (Homo sapiens) (UniProt P11473); assay: qHTS assay to identify small molecule antagonists of the vitamin D receptor (VDR) signaling pathway (AID 743223; active means well fitted inhibition curve with a large enough effect in the signal ratio in the repeat runs, not every such curve was filed as active; the % refers to the signal ratio)
Summary of the method: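 Cells carrying a VDR-driven beta-lactamase reporter (VDR-bla) were co-treated with compound and 3 nM final 1alpha,25-dihydroxyvitamin D3 for 16 h at 37C; reporter activity was measured as FRET substrate fluorescence after 2 h at room temperature.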

[20] = biological target: Peroxisome proliferator-activated receptor gamma (Homo sapiens) (UniProt P37231); assay: qHTS assay to identify small molecule antagonists of the peroxisome proliferator-activated receptor gamma (PPARg) signaling pathway (AID 743191; calls by dose curve; further: nearly all actives have a fitted effect of over 30% in size; further: potency means the concentration at half of the fitted maximal effect)
Summary of the method: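 GeneBLAzer PPARg UAS-bla HEK293H cells carrying a UAS-driven beta-lactamase reporter were plated at 3000 cells/well, preincubated 5 h at 37C, then given compound for 17 h at 37C; LiveBLAzer B/G FRET substrate was read after 1 h at room temperature.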

Aryl hydrocarbon receptor (Homo sapiens), sequence (P35869 whole entry, looked up): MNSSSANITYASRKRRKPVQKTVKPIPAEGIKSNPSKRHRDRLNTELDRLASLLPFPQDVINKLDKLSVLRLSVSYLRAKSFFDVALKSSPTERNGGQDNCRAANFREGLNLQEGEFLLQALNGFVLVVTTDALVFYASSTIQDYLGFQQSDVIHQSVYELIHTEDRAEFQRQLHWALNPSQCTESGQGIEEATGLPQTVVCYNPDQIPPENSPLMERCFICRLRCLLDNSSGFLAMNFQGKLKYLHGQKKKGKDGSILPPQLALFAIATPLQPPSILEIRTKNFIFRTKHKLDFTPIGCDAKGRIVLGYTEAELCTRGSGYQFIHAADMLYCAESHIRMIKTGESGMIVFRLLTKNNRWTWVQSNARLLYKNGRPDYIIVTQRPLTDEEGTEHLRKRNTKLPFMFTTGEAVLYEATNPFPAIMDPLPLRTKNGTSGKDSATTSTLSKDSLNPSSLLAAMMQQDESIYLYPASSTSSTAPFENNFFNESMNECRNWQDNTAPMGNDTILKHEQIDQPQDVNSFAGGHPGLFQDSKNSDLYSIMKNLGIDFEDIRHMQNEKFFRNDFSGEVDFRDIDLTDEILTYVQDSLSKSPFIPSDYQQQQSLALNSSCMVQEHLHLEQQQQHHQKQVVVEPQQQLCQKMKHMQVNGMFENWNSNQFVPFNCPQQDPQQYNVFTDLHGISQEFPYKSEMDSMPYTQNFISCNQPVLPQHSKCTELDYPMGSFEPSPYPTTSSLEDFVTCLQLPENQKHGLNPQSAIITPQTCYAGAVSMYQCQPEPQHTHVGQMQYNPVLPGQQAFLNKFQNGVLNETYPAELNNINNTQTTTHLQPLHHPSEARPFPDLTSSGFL
Peroxisome proliferator-activated receptor delta (Homo sapiens), sequence (Q03181 whole entry, looked up): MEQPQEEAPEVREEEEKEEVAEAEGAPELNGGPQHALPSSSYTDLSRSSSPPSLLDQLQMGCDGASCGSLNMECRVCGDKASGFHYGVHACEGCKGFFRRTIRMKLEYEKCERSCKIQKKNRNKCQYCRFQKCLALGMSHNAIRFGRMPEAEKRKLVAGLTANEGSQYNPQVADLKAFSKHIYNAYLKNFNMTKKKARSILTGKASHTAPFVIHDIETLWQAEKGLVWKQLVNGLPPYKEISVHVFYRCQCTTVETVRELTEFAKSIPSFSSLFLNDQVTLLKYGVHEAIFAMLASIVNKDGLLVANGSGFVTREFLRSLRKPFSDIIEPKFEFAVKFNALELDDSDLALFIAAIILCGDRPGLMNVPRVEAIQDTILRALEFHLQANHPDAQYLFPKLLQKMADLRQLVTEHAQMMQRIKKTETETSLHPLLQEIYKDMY
Peroxisome proliferator-activated receptor gamma (Homo sapiens), sequence (P37231 whole entry, looked up): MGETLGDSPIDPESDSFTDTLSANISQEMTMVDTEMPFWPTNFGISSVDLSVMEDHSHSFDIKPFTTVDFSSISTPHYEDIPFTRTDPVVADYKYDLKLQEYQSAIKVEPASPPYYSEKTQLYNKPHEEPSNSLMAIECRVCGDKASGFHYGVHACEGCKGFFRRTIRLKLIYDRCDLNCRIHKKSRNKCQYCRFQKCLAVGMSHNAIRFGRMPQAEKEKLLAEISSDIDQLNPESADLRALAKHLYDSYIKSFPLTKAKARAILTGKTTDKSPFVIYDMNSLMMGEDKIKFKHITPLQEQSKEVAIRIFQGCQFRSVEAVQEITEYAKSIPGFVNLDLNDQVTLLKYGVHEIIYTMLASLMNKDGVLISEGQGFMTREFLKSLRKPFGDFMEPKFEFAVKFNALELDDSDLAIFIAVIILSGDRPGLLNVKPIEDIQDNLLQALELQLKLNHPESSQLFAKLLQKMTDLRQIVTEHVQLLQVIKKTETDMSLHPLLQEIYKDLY
Vitamin D3 receptor (Homo sapiens), sequence (P11473 whole entry, looked up): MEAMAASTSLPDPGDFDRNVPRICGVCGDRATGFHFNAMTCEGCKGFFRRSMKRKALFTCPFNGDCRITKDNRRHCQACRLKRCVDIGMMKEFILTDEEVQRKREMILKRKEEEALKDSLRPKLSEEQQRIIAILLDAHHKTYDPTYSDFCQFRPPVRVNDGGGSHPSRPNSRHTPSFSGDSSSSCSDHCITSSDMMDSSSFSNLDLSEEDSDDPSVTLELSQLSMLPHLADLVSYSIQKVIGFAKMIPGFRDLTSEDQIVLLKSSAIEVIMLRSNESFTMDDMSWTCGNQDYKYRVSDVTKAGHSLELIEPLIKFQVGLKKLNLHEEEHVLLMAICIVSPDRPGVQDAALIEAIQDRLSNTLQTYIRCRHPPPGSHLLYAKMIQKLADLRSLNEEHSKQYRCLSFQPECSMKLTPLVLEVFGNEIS
Bile acid receptor (Homo sapiens), sequence (Q96RI1 whole entry, looked up): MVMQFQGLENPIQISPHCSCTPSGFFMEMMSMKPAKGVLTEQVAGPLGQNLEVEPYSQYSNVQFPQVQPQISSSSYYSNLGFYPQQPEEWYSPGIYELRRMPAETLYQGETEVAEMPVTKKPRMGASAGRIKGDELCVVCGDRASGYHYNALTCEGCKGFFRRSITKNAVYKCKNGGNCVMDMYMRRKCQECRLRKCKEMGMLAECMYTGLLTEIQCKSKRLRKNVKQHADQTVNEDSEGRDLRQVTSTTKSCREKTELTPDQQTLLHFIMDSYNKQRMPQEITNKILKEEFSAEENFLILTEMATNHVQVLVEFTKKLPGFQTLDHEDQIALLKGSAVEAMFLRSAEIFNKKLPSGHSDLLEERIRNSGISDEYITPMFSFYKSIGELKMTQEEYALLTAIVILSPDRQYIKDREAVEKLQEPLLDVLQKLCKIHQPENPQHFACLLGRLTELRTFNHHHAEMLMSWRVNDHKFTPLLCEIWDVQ

| Compound | Potency [1] | Potency [2] | Potency [3] | Potency [4] | Potency [5] | Potency [6] | Potency [7] | Potency [8] | Potency [9] | Potency [10] | Potency [11] | Potency [12] | Potency [13] | Potency [14] | outcome [15] | Potency [16] | Potency [17] | Potency [18] | outcome [19] | Potency [20] |
| --- | --- | --- | --- | --- | --- | --- | --- | --- | --- | --- | --- | --- | --- | --- | --- | --- | --- | --- | --- | --- |
| O=C(c1ccc(O)cc1)c1ccc(Cl)cc1 | inactive | inactive | inactive | inactive | inactive | inactive | inactive | inactive | inactive | inactive | inactive | inactive | inactive | inactive | inactive | – | – | – | – | – |
| CC(C)(O)c1ccccc1CC[C@@H](SCC1(CC(=O)O)CC1)c1cccc(/C=C/c2ccc3ccc(Cl)cc3n2)c1 | inactive | 23.7 µM (active) | inactive | inactive | – | inactive | inactive | inactive | inactive | inactive | inactive | inactive | inactive | – | inactive | inactive | inactive | – | – | – |
| O=C(CCCCCCCCC#CI)Oc1ccccc1 | inactive | inactive | inactive | inactive | inactive | inactive | – | inactive | – | inactive | inactive | inactive | inactive | inactive | – | – | – | inactive | inactive | – |
| O=[N+]([O-])c1cccc(S(=O)(=O)NCCNS(=O)(=O)c2cccc([N+](=O)[O-])c2)c1 | inactive | inactive | inactive | inactive | – | inactive | inactive | inactive | inactive | – | inactive | inactive | inactive | inactive | inactive | inactive | – | – | inactive | inactive |
| CCCCCCOC(=O)C(C)C | inactive | inactive | inactive | inactive | inactive | inactive | – | inactive | – | – | inactive | inactive | inactive | inactive | inactive | inactive | – | inactive | inactive | – |
| CCN(Cc1cccc(S(=O)(=O)O)c1)c1ccc(C(=C2C=CC(=[N+](CC)Cc3cccc(S(=O)(=O)[O-])c3)C=C2)c2ccccc2)cc1 | inactive | inactive | inactive | inactive | inactive | inactive | inactive | inactive | inactive | inactive | – | inactive | – | inactive | – | – | – | 38.3 µM (active) | – | – |
| O=C(Nc1ccccc1)Nc1ccccc1 | inactive | 30.8 µM (active) | inactive | inactive | inactive | inactive | – | inactive | inactive | inactive | – | – | – | – | – | inactive | inactive | – | – | – |
| CCC(C)(O)CCC=C(C)C (stereo unspecified) | inactive | inactive | inactive | inactive | – | inactive | inactive | inactive | inactive | – | – | inactive | – | inactive | – | inactive | inactive | – | inactive | inactive |
| C=CC(C)(O)CCCC(C)CCCC(C)CCCC(C)C (stereo unspecified) | inactive | inactive | inactive | inactive | inactive | inactive | inactive | inactive | inactive | inactive | – | inactive | – | inactive | inactive | inactive | inactive | inactive | inactive | – |
| CN1CCN(c2c(F)cc3c(=O)c(C(=O)O)cn4c3c2OCN4C)CC1 | inactive | inactive | inactive | inactive | inactive | inactive | inactive | – | – | – | – | – | – | inactive | – | inactive | inactive | – | – | – |
| CC(N)CN (stereo unspecified) | inactive | inactive | inactive | inactive | inactive | inactive | inactive | – | inactive | inactive | inactive | inactive | inactive | inactive | – | inactive | – | inactive | inactive | – |
| CCC(C)(C)C1CCC(O)CC1 (stereo unspecified) | inactive | inactive | inactive | inactive | inactive | inactive | inactive | inactive | inactive | inactive | – | – | – | inactive | inactive | inactive | inactive | inactive | – | – |
| NC(=O)Nc1ccc(Cl)cc1 | inactive | inactive | inactive | inactive | – | inactive | inactive | inactive | inactive | inactive | – | – | – | inactive | inactive | inactive | – | inactive | inactive | inactive |
| CSc1ccc(Oc2ccc(S(N)(=O)=O)cc2CN(C)C)cc1C | inactive | inactive | inactive | inactive | inactive | – | inactive | inactive | – | – | – | – | inactive | – | inactive | – | – | – | – | – |
| CCc1nn(CCCN2CCN(c3cccc(Cl)c3)CC2)c(=O)n1CCOc1ccccc1 | 29.8 µM (active) | inactive | 23.7 µM (active) | inactive | inactive | – | inactive | inactive | – | inactive | – | – | – | inactive | – | – | inactive | – | – | – |
| Cc1oc(C)c(C(=O)Nc2ccccc2)c1C | inactive | 24.3 µM (active) | inactive | – | inactive | inactive | – | inactive | inactive | – | – | inactive | – | – | inactive | inactive | – | – | inactive | 24.5 µM (active) |
| CCn1nc(C)c2c1C(=O)NCC(c1ccc(O)cc1)=N2 | inactive | 24.3 µM (active) | inactive | inactive | – | – | inactive | inactive | inactive | – | – | inactive | – | inactive | inactive | inactive | – | – | – | – |
| CC(=O)OCC(=O)[C@@]12OC(C)(C)O[C@@H]1C[C@H]1[C@@H]3C[C@H](F)C4=CC(=O)C=C[C@]4(C)[C@@]3(F)[C@@H](O)C[C@@]12C | inactive | inactive | inactive | inactive | inactive | – | inactive | inactive | inactive | inactive | – | inactive | – | – | inactive | inactive | inactive | – | – | – |
